Sampled rows, rich in hits. Any-hit rate of the full collection: about 3.3%.
UBC13 inh = human UBC13 polyubiquitination inhibition; P61088; UBC13 polyubiquitin chain formation, TR-FRET; inhibition, % at 20 µM; 0.47% of 330,000 active; AID 485273; in the data active = inhibition above about 45%, passing the limit was not always enough; inconclusive = no clear call, values can overlap the other calls
Target sequence (P61088 whole entry, looked up): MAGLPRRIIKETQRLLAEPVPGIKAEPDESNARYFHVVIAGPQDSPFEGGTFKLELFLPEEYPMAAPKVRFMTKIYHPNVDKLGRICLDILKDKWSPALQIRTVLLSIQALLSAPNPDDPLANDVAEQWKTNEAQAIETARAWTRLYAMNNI
sPLA2-III inh = Inhibits HGIII-sPLA2 liposome hydrolysis, primary screen; Q9NZ20; QFRET BODIPY PC-A2 liposome hydrolysis, fluorescence; inhibition, % at 12.2 µM; 0.56% of 370,000 active; AID 743126;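 active = inhibition above mean plus 3 SD of compounds lying within the high and low control bounds, cut at about 19% in these data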
UBC9 SUMO inh = blocks human SUMOylation mediated by UBC9. P63279. HTRF SUMOylation assay, SAE1/SAE2 + UBC9, in vitro. inhibition, % at 35 µM. 0.36% of 290,000 active. AID 2006; in the data active = inhibition above about 50%, passing the limit was not always enough; inconclusive = no clear call, values can overlap the other calls
Target sequence (P63279 whole entry, looked up): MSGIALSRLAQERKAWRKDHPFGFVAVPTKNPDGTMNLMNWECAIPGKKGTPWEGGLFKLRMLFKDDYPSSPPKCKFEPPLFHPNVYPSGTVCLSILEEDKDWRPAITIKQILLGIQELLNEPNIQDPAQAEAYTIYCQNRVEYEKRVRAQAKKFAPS
GRIN3A LBD mod = modulates the human NR3A ligand-binding domain; NR3A LBD differential scanning fluorimetry, Tm shift; 0% = protein alone, 100% = glycine-bound protein; Tm shift relative to glycine control, % at 25 µM; 2.5% of 340,000 active;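 active = melting temperature shift of at least 10% of the positive control shift, at one fixed dose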
Casp3 counter = counter-screen for UBC13 inhibitors: human caspase-3 inhibition | shares compounds with UBC13 inh | Recombinant caspase-3, Caspase-Glo 3/7 luminescence, 60 min | inhibition, % at 20 µM | 4% of 1,400 active | AID 488856;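 active = mean inhibition across replicates above about 26%, limit read from the data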
Target sequence (P42574 whole entry, looked up): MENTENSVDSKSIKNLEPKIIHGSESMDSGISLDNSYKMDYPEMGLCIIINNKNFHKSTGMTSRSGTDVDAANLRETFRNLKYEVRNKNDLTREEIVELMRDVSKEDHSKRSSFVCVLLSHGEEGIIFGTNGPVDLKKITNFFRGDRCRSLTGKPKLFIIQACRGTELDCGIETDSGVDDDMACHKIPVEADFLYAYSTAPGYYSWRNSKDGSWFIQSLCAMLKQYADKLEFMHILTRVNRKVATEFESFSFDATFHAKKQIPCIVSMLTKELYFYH
UBC13 confirm = confirmation of human UBC13 polyubiquitin inhibitors | shares compounds with UBC13 inh | UBC13 polyubiquitination, TR-FRET, biochemical | inhibition, % at 10 µM | 68% of 1,400 active; in the data active = inhibition above about 45%; inconclusive = no clear call, values can overlap the other calls
A number is an active result.

Results for NC(CO)C(=O)NNCc1ccc(O)c(O)c1O (stereo not given) ?
UBC13 inh: 48; sPLA2-III inh: inactive; GRIN3A LBD mod: inactive; Casp3 counter: inactive; UBC13 confirm: inactive

What do the screens show for `CC(=O)N1C[C@@H](c2c[nH]c3ccccc23)C=C[C@H]1C(=O)NS(=O)(=O)c1ccc(C)cc1`?
sPLA2-III inh: inactive

How did Oc1ccc(C2=NNC(=NCc3ccc4c(c3)OCO4)SC2)c(O)c1 do in these assays?
UBC13 inh: 45; sPLA2-III inh: inactive; UBC9 SUMO inh: inactive; GRIN3A LBD mod: inactive; Casp3 counter: inactive; UBC13 confirm: 72

Results for Cc1ccc(C(=O)NC(C)c2ccc(-n3ccnc3)cc2)cc1S(=O)(=O)N1CCOCC1 (stereo not given) ?
UBC13 inh: 73.0; sPLA2-III inh: inactive; GRIN3A LBD mod: inactive; Casp3 counter: inactive; UBC13 confirm: 101.6

How did COc1ccc2sc(-c3ccccc3OC)c(C#Cc3cncn3C)c2c1 do in these assays?
UBC13 inh: 51; sPLA2-III inh: inactive; GRIN3A LBD mod: inactive; Casp3 counter: inactive; UBC13 confirm: inactive

Results for COc1cc2c(C(=O)N3CCN(C)CC3)c(C)n(-c3ccccc3)c2cc1Br ?
UBC13 inh: inactive; sPLA2-III inh: inactive; UBC9 SUMO inh: inactive; GRIN3A LBD mod: inactive

How did COC(=O)C1=C(C)N(Cc2ccccc2)C(=NCc2cc(OC)c(OC)c(OC)c2)N[C@H]1CCc1ccccc1 do in these assays?
UBC13 inh: 47; sPLA2-III inh: inactive; GRIN3A LBD mod: inactive; Casp3 counter: inactive; UBC13 confirm: inactive

What do the screens show for `CC(OC(=O)CN(C)S(=O)(=O)c1ccc(Cl)cc1)C(=O)Nc1ccc(N2CCOCC2)cc1` (stereo not given)?
sPLA2-III inh: inactive; UBC9 SUMO inh: inactive; GRIN3A LBD mod: inactive

How did O=C(CSc1nc2nc3c(cc2c(=O)n1-c1ccccc1)CCCC3)Nc1cccc2ccccc12 do in these assays?
UBC13 inh: inactive; sPLA2-III inh: inactive; UBC9 SUMO inh: inactive; GRIN3A LBD mod: inactive

How did COc1ccc(OCC(=O)NNC(=S)NC(=O)C2CC2)cc1 do in these assays?
UBC13 inh: 79; sPLA2-III inh: inactive; UBC9 SUMO inh: inactive; GRIN3A LBD mod: inactive; Casp3 counter: inactive; UBC13 confirm: 101

How did CC(C)(C)c1ccc(-c2noc(CCC(=O)NC3CC3)n2)cc1 do in these assays?
sPLA2-III inh: inactive

What do the screens show for `CCN1C(=O)CC(c2ccccc2)N(C2CCCC2)c2nc(Nc3ccc(C(=O)NC4CCN(C)CC4)cc3OC)ncc21` (stereo not given)?
UBC13 inh: 61; GRIN3A LBD mod: inactive; Casp3 counter: inactive; UBC13 confirm: inactive

How did O=C(Nc1ccc(F)cc1)OC1CC2CC1[C@H]1CCCCN1C2 (stereo not given in full) do in these assays?
sPLA2-III inh: inactive

What do the screens show for `c1ccc2c(C[C@@H]3CNCCN3CCC34CC5CC(CC(C5)C3)C4)cccc2c1`?
UBC13 inh: 50; sPLA2-III inh: inactive; GRIN3A LBD mod: inactive; Casp3 counter: inactive; UBC13 confirm: 53

How did COc1ccc(CNS(=O)(=O)/C=C/c2cc(C)ccc2CNC(=O)OC(C)(C)C)cc1 do in these assays?
sPLA2-III inh: inactive

What do the screens show for `O=C(Nc1ccc(F)c(Cl)c1)C1CCN(c2ncnc3c2nc2n3CCCCC2)CC1`?
UBC13 inh: 74; sPLA2-III inh: inactive; UBC9 SUMO inh: inactive; GRIN3A LBD mod: inactive; Casp3 counter: inactive; UBC13 confirm: 75

Results for CCC1(c2ccccc2)NC(=O)N(CC(=O)Nc2cc(Cl)ccc2N2CCN(C)CC2)C1=O (stereo not given) ?
UBC13 inh: 86.9; sPLA2-III inh: inactive; GRIN3A LBD mod: inactive; Casp3 counter: inactive; UBC13 confirm: 65.8

What do the screens show for `C#CCOCCOCCOCCNc1nc(N2CCN(C(=O)CCCCCCCCCCNC(=O)[C@H](CCCCN)n3cc(C[C@@H](C)CC)nn3)CC2)nc(N2CCN(C(=O)CCCCCCCCCCNC(=O)[C@H](CCCN=C(N)N)n3cc(C[C@@H](C)CC)nn3)CC2)n1`?
UBC13 inh: 125.0; GRIN3A LBD mod: inactive; Casp3 counter: inactive; UBC13 confirm: 124.6

What do the screens show for `O=S(=O)(CC1NCc2cc(F)ccc21)NC1CCCC1` (stereo not given)?
sPLA2-III inh: inactive

Results for O=C(C1CCN(c2cncnc2)CC1)N1CCOCC1 ?
sPLA2-III inh: inactive

Results for [O-][n+]1onc2c1CCc1c-2nc(-c2ccccc2)n1OCc1ccccc1 ?
UBC13 inh: inactive; sPLA2-III inh: inactive; UBC9 SUMO inh: inactive; GRIN3A LBD mod: inactive

What do the screens show for `O=C(COc1ncnc2ccc(Br)cc12)NCc1ccco1`?
UBC13 inh: inactive; sPLA2-III inh: inactive; UBC9 SUMO inh: inactive; GRIN3A LBD mod: inactive

How did CCCN1CCN(C(=O)C2CCN(c3ncnc4c3nc3n4CCCCC3)CC2)CC1 do in these assays?
UBC13 inh: 77; sPLA2-III inh: inactive; UBC9 SUMO inh: inactive; GRIN3A LBD mod: inactive; Casp3 counter: inactive; UBC13 confirm: 94

What do the screens show for `CC(C)(C)c1cc(NCCCn2ccnc2)n2ncc(-c3ccc(Cl)cc3)c2n1`?
UBC13 inh: 52; sPLA2-III inh: inactive; UBC9 SUMO inh: inactive; GRIN3A LBD mod: 20; Casp3 counter: inactive; UBC13 confirm: 77

Results for CCN(C)C(=O)CNc1nnnn1-c1ccccc1 ?
sPLA2-III inh: inactive

What do the screens show for `COC(=O)[C@@]12CCCCC3=C1N(CCC3)C(=O)[C@H]2CC(=O)N1CCCCC1`?
sPLA2-III inh: inactive

What do the screens show for `Cc1cc(C(=O)N/N=C/c2ccc(-c3ccccc3Cl)o2)n[nH]1`?
UBC13 inh: inactive; sPLA2-III inh: inactive; UBC9 SUMO inh: inactive; GRIN3A LBD mod: inactive

What do the screens show for `NNC(=O)c1ccc(Cn2cc(Cl)cn2)cc1`?
UBC13 inh: inactive; sPLA2-III inh: inactive; UBC9 SUMO inh: inactive; GRIN3A LBD mod: inactive

Results for CC(C)C(=O)Oc1ccc(CO)cc1[C@H](CCN(C(C)C)C(C)C)c1ccccc1 ?
sPLA2-III inh: inactive

How did NC1=NC[C@H](c2ccccc2)N1CCCCC1CCCCC1 do in these assays?
UBC13 inh: 78.6; sPLA2-III inh: inactive; UBC9 SUMO inh: inactive; GRIN3A LBD mod: inactive; Casp3 counter: inactive; UBC13 confirm: 72.2

How did C#CCOCCOCCOCCNc1nc(N2CCOCC2)nc(N2CCN(C(=O)CCCCCCCCCCNC(=O)[C@H]([C@@H](C)CC)n3cc(CCCCN=C(N)N)nn3)CC2)n1 do in these assays?
UBC13 inh: 77; sPLA2-III inh: inactive; GRIN3A LBD mod: inactive; Casp3 counter: inactive; UBC13 confirm: 70

What do the screens show for `CCN(CC)CCOC(=O)c1ccc(N/C=C(/C#N)c2nc(-c3cccc(OC)c3)cs2)cc1`?
UBC13 inh: 99; sPLA2-III inh: inactive; UBC9 SUMO inh: inactive; GRIN3A LBD mod: inactive; Casp3 counter: inactive; UBC13 confirm: inactive

How did CC1CCN(CCNC(=O)C2CCCN(c3ncnc4c3nc3n4CCCCC3)C2)CC1 (stereo not given) do in these assays?
UBC13 inh: inactive; sPLA2-III inh: inactive; UBC9 SUMO inh: inactive; GRIN3A LBD mod: inactive

High-throughput results (PubChem)
